The campaign covered roughly 2,000 compounds. About 45 (2%) were called active.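 The calls were made as follows: active = inhibition above the screen-wide mean inhibition plus 3 SD (cut at about 44% in these data); inactive = the rest.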 What follows is part of a selection rich in actives, with near analogues and random picks from the rest.

For the assay, the target named is Perilipin-1 (Homo sapiens) + 1-acylglycerol-3-phosphate O-acyltransferase ABHD5 (Homo sapiens) (UniProt O60240+Q8WTS1). Kind of assay: ABHD5-PLIN1 interaction inhibitors, pilot screen, cell lysate, split luciferase complementation, luminescence, NIH validation set (AID 493027).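 Also: 0% = DMSO wells with the 100% control not disclosed.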 Particulars: split G. princeps luciferase complementation, 4 h; at 7.9 µM, stronger effect = higher value.
Chain of Perilipin-1 (Homo sapiens) + 1-acylglycerol-3-phosphate O-acyltransferase ABHD5 (Homo sapiens) (O60240 whole entry, looked up): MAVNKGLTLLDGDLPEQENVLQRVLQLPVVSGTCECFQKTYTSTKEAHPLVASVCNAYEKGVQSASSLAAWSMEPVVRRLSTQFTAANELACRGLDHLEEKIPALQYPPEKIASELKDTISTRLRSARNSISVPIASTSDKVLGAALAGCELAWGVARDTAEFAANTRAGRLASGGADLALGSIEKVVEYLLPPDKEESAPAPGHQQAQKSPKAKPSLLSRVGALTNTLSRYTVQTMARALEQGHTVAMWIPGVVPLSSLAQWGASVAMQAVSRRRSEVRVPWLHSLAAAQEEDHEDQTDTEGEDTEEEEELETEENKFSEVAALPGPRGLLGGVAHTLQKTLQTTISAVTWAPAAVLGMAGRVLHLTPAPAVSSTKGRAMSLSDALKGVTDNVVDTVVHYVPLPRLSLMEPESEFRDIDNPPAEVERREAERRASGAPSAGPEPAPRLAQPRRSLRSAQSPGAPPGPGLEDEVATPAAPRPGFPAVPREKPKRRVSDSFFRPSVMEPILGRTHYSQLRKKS
Chain of Perilipin-1 (Homo sapiens) + 1-acylglycerol-3-phosphate O-acyltransferase ABHD5 (Homo sapiens) (Q8WTS1 whole entry, looked up): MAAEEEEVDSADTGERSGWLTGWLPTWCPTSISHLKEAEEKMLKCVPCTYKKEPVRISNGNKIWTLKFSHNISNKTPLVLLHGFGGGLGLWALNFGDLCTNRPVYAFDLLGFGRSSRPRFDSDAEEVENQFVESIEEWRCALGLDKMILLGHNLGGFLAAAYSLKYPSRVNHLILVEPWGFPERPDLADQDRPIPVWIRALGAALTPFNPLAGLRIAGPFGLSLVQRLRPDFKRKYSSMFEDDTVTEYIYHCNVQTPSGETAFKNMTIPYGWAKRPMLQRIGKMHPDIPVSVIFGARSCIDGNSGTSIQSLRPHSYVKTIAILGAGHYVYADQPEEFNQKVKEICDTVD
In the case of `COc1cc2c(cc1OC)-c1cc(OCc3ccccc3Cl)nc(=O)n1CC2`, the inhibition (as a rule, the drop in the measured response relative to a control, in per cent) was 15.9% (inactive).
As for `COc1cccc(/C=C/C(=O)c2c(O)cc(C)oc2=O)c1O`, the inhibition was 47.8% (active).
For the compound `COc1ccc2cc(C(=O)OC(C)C)sc(=O)c2c1OC`, the inhibition is 3.53% (inactive).
In the case of `COc1ccccc1/C=C/C(=O)c1c2c(c(C)[nH]c1=O)CCCC2`, the inhibition was 28.8% (inactive).
For the compound `COc1ccc2c(c1O)Cc1ccccc1C2=O`, the inhibition is 12% (inactive).
Regarding `COc1ccc(C(=O)/C=C/c2cc(C(=O)O)cc3c2OCOC3)c(O)c1`, the inhibition was 67.3% (active).
Consider `COc1ccccc1C(CC(=O)Nc1ccccc1C)c1ccc(OC(C)C)cc1` (configuration not stated), for which the inhibition is 0.34% (inactive).
The same measure for `COc1cccc(OCc2cc(C3Nc4ccccc4C(=O)N3Cc3ccco3)ccc2OC)c1` (configuration not stated): 42.9% (inactive).
Turning to `COc1ccc(C2C3C(C)=NN=C3CC(C)(O)C2C(C)=O)cc1` (configuration not stated), the inhibition is -2.63% (inactive).
The same measure for `O=C(N1CCCCC1)C1(c2ccccc2)CCOCC1`: -5.12% (inactive); for `O=C(Cc1ccccc1)NCC(=O)OCC(=O)c1ccccc1Cl`: -13.7% (inactive).
The same measure for `CC(=O)c1cccc(NC(=O)N[C@@H](CC(C)C)C(=O)O)c1`: -3.15% (inactive).
In the case of `COc1ccc2[nH]c(C)c(CN3CCC(C)CC3)c(=O)c2c1`, the inhibition was -4.96% (inactive).
As for `CC(C)C1Cc2[nH]c(=O)c(C(=O)O)cc2CO1` (configuration not stated), the inhibition was -7.52% (inactive).
Turning to `CCC(C)NCCOc1ccccc1C` (configuration not stated), the inhibition is -6.76% (inactive).
For `O=C(/C=C/c1ccccc1)c1ccccc1` the value was 61.4% (active); for `COc1ccc2c(c1)CC[C@@H]1[C@@H]2CC[C@]2(C)C(=O)CC[C@@H]12`, -10.8% (inactive); for `O=C(NCCN1CCCCC1)c1c(O)c2ccccc2[nH]c1=O`, -2.32% (inactive).
The same measure for `COCCn1c(SCCOc2ccccc2)nc2ccccc2c1=O`: -7.89% (inactive); for `CN(C)CCCN1c2ccccc2Sc2ccccc21`: -3.33% (inactive); for `CCN(CCCCCN(C)C)Cc1cc2ccccc2o1`: -7.75% (inactive).
Turning to `COc1ccc(C(=O)Nc2nc3ccccc3c(=O)[nH]2)cc1`, the inhibition is -4.92% (inactive).
As to `CC(C)(C)OC(=O)N1CC(O)CC1C(=O)OCC(=O)c1ccc(Cl)cc1` (configuration not stated), the inhibition is -9.04% (inactive).
`COc1cc2c(cc1OC)CN(Cc1ccc(C)s1)CC2`: the inhibition was 2.36% (inactive).
On to `COc1ccc(/C=C/C(=O)c2cc3cccc(OC)c3oc2=O)cc1`, for which the inhibition is 60.6% (active).
Regarding `Cc1cc(-c2nn(-c3ccccc3F)cc2CN2CCC(O)CC2)c(C)s1`, the inhibition is -2.82% (inactive).
`CCOc1ccc(CC2CCC(=O)NC2=O)cc1` (configuration not stated): the inhibition was 3.55% (inactive).
As to `COc1cc(/C=C/C(=O)O)cc(S(=O)(=O)NCCCO)c1OC`, the inhibition is -7.07% (inactive).
Consider `CCNC1=C(Cl)C(=O)c2ccccc2C1=O`, for which the inhibition is -12.7% (inactive).
With `O=C1C=CC(=O)C(C2=C3C(=O)N(CCc4ccccc4)CC(=O)N3CCC2)=C1`, the inhibition was 68.9% (active).
On to `CC1(C)C(C=C(Cl)Cl)C1C(=O)N1CCN(Cc2ccccc2)CC1` (configuration not stated), for which the inhibition is -10.6% (inactive).
For `CC1(c2ccccc2)CC(C)(C)N2C(=O)C(=O)c3cccc1c32` (configuration not stated), the inhibition is 65.7% (active).
With `O=c1cc(CN2CCN(c3cccc(Cl)c3)CC2)c2cc(O)c(-c3ccccc3)cc2o1`, the inhibition was 1.13% (inactive).
For the compound `O=C1ON=C(c2ccc(Cl)cc2)/C1=C/c1ccc(O)cc1`, the inhibition was 82.8% (active).
Regarding `CN=C1c2cc3cc(OC)ccc3n2CCN1C`, the inhibition was 3.44% (inactive).
For `O=C(Nc1ccc(Oc2c(F)c(F)c(F)c(F)c2F)cc1)OC1CCN2Cc3ccccc3N=C12` (configuration not stated) the value was 71.9% (active).
Take `CCOc1ccc2nc(NC(=O)NC3CCCCC3)sc2c1`: the inhibition is -5.14% (inactive).
The same measure for `COc1ccc2oc(=O)c(C(=O)N3CCN(c4ccccc4)CC3)cc2c1`: 9.05% (inactive); for `COC(=O)c1ccc(=O)n(Cc2ccco2)c1`: 12.2% (inactive); for `COc1ccc(CNCCC(c2ccc(F)cc2)c2ccc(OC(C)C)cc2)cc1OC` (configuration not stated): -6.56% (inactive).
`Nc1ccc(S(N)(=O)=O)cc1N`: the inhibition is 1.88% (inactive).
For `COc1ccc(CCN=CC2=C(O)CC(C)(C)CC2=O)cc1` the value was -4.85% (inactive); for `CC(C)C12CN3CC(C(C)C)(CN(C1)C3c1ccccc1)C2O` (configuration not stated), -10.6% (inactive).
Consider `Cn1c(=S)n(C)c2ccccc21`, for which the inhibition is -7.95% (inactive).
With `CC(=O)N(C(C)=O)c1nc2nc(C)cc(C)n2n1`, the inhibition was -0.49% (inactive).
For the compound `Cc1nc(C)c(C)nc1C`, the inhibition was -2.64% (inactive).
For `O=C(O)c1ccc(C(=O)C(=O)c2ccccc2)cc1` the value was -8.11% (inactive); for `O=Cc1ccc(OC(=O)c2cccnc2)cc1`, -5.64% (inactive).
On to `CCCCc1oc2ccccc2c1C(=O)c1cc(I)c(OCCN(CC)CC)c(I)c1`, for which the inhibition was -6.98% (inactive).
With `Cc1ccccc1C(=O)NCC(=O)O`, the inhibition was 0.22% (inactive).
As for `O=C(OCCN1CCCC1)C1(c2ccccc2)CCCC1`, the inhibition is -8.49% (inactive).
Turning to `CC(C)=CCC/C(C)=C/CC/C(C)=C/CC/C(C)=C/CC1=C(C)C(=O)c2ccccc2C1=O`, the inhibition was 18.4% (inactive).
Consider `CC(=O)N(CCC(Cc1ccccc1)c1ccco1)Cc1ccco1` (configuration not stated), for which the inhibition is 40.8% (inactive).
For the compound `C[C@H]([C@@H](N)C(=O)N[C@@H](C(=O)O)[C@@H]1O[C@H](n2ccc(=O)[nH]c2=O)[C@@H](O)[C@H]1O)[C@@H](O)c1ccc(O)cn1`, the inhibition was 8.07% (inactive).
The same measure for `CCCN1CCC(NC(=O)Nc2ccc(Br)cc2)CC1`: -9.54% (inactive).
On to `CCN1/C(=C/C=C/C=C/c2sc3ccccc3[n+]2CC)Sc2ccccc21`, for which the inhibition was 52.7% (active).
Regarding `COc1ccc(CCN=C(N)C(C)c2ccccc2)cc1OC` (configuration not stated), the inhibition is -12.2% (inactive).
Turning to `Cc1ccc(NC(=O)CSc2nc(O)c(Cc3ccccc3)c(=O)n2-c2ccccc2)cc1`, the inhibition was 5.86% (inactive).
Regarding `COC(=O)C1=C(C)N(Cc2ccco2)C(=O)/C1=C\c1ccc([N+](=O)[O-])cc1`, the inhibition is 86% (active).
Consider `CC[n+]1ccc2cc(OC)c(OC)cc2c1Cc1ccc(OC)c(OC)c1`, for which the inhibition is -12.6% (inactive).
`COc1ccc2[nH]c3c(=O)n(/N=C/[C@H]4C(C)C=C(C)CC4C)c(=O)[nH]c3c2c1` (some centres not stated): the inhibition is 23.9% (inactive).
For `O=C1NC2(Nc3ccccc31)C(=O)Nc1ccc(Br)cc12` (configuration not stated) the value was 0.88% (inactive); for `COc1ccc(CCNC(=O)c2c(O)c3c([nH]c2=O)CCCC3)cc1`, 3.26% (inactive).
As to `Cn1cc(CN2CCCC(CO)(Cc3cccc(Cl)c3)C2)cn1` (configuration not stated), the inhibition is -10.7% (inactive).
`COc1ccc2oc(=O)c(C(=O)Nc3ccccc3-c3ccccc3)cc2c1`: the inhibition was -7.96% (inactive).
For the compound `COc1cc2c(cc1OC)-c1nnc(C)n1C(C)(C)C2`, the inhibition is -2.21% (inactive).
As for `COc1ccc(/C=C2\CC/C(=C\c3ccc(OC)c(OC)c3)C2=O)cc1OC`, the inhibition is 59.1% (active).
Consider `Oc1[nH]c2ccccc2c1C1=NCCCC1`, for which the inhibition is -6.01% (inactive).
As for `OC(C#CCN1CCCC1)(c1ccccc1)c1cccnc1` (configuration not stated), the inhibition is 0.07% (inactive).
Regarding `COc1ccc(/C=C/C(=O)Nc2ccccc2C(=O)O)cc1OC`, the inhibition is -6.48% (inactive).
`O=C1C(Cc2ccccc2)NC(=S)N1c1ccccc1` (configuration not stated): the inhibition was -13.4% (inactive).
Turning to `COC(=O)C1=C(C)NC(C)=C([N+](=O)[O-])C1c1ccccc1C(F)(F)F` (configuration not stated), the inhibition is 1.42% (inactive).
As for `COc1ccc(-c2c(NC(=O)c3ccco3)n(C)c3ccccc3c2=O)cc1`, the inhibition is -10.8% (inactive).
For `COc1ccc(C=O)c(OC)c1` the value was 0.71% (inactive); for `COc1cccc(-n2c(C)c3c(OC)cccc(=O)c3c2C)c1`, 12% (inactive).
As to `O=C(/C=C/c1ccccc1)/C=C/c1ccccc1`, the inhibition was 88.9% (active).
The same measure for `CN1[C@@H]2CC[C@H]1CC(OC(=O)C(CO)c1ccccc1)C2` (some centres not stated): -16.1% (inactive); for `CCOc1cccc(N2C(=O)CC(N(CCc3ccc(OC)c(OC)c3)C(=O)CC)C2=O)c1` (configuration not stated): -6.24% (inactive); for `CCC1(c2ccccc2)NC(=S)N(c2ccc(C)c(C)c2)N1` (configuration not stated): -0.55% (inactive).
Turning to `COc1ccc(CCNC(=O)c2ccc(Cl)cc2)cc1OC`, the inhibition is -5.87% (inactive).
With `CC(=O)NCCCCCCNC(C)=O`, the inhibition is 3.05% (inactive).
With `CC1=CC(=O)c2ccccc2C1=O`, the inhibition is 44.4% (active).
Turning to `COc1ccc2c(c1)C=CC1(O2)N(CCO)c2ccccc2C1(C)C` (configuration not stated), the inhibition is 45.5% (active).
With `CC(CCCC(C)(C)O)NC(=O)c1ccc(OC2CCN(C(=O)C3CC3)CC2)cc1` (configuration not stated), the inhibition is -7.27% (inactive).
On to `CC(=O)CCc1oc2ccccc2c1-c1ccccc1`, for which the inhibition was -1.83% (inactive).
As for `CC(CN1c2ccccc2Sc2ccccc21)N(C)C` (configuration not stated), the inhibition is -9.88% (inactive).
With `CCOC(=O)N1CCN(Cc2nc(Cc3cccc(F)c3)no2)CC1`, the inhibition is -1.53% (inactive).
With `COc1cc2c3c(c1)C1(C(=O)N3C(C)(C)C=C2C)C(C#N)=C(N)Oc2cc(C)oc(=O)c21` (configuration not stated), the inhibition was -0.82% (inactive).
For `Fc1ccc(-n2cc(CNCCc3ccccn3)c(-c3ccccc3Cl)n2)cc1`, the inhibition was 1.9% (inactive).
The same measure for `COC(=O)c1ccc2c(c1)C(=O)/C(=C/c1ccc(O)cc1)O2`: 7.53% (inactive); for `COc1ccc(C2OC(=O)Cc3cc(OC)c(OC)cc32)cc1` (configuration not stated): -1.64% (inactive); for `COc1ccc(O)c(C(=O)/C=C/c2cc3ccccc3o2)c1`: 66.9% (active).
As to `O=P(O)(O)CP(=O)(O)O`, the inhibition was -4.16% (inactive).
As to `O=C(/C=C/c1ccco1)N1CCN(c2ccccc2)CC1`, the inhibition is 4.55% (inactive).
Turning to `CCc1ccc(/C=C2\SC(=S)N(CCC(=O)N3CCN(C)CC3)C2=O)cc1`, the inhibition is -12.7% (inactive).
For `CC1(C)CC(O)(CNCc2ccc3c(c2)OCO3)CCO1` (configuration not stated), the inhibition is -11.9% (inactive).
The same measure for `COc1ccc(OC)c(-n2c(Cn3c(-c4ccccn4)nc4ccccc43)n[nH]c2=S)c1`: -10.2% (inactive); for `COC(=O)c1cc(COc2ccc3ccc(=O)oc3c2)c(C)o1`: -9.09% (inactive); for `O=C(/C=C/c1ccc2c(c1)OCCCO2)c1ccc2ccccc2c1O`: 17.8% (inactive).
The same measure for `COCCCN1C(=O)/C(=C\c2cccs2)C(C(=O)OC)=C1C`: 3.99% (inactive); for `COc1ccccc1C(=O)Oc1ccc2c(c1)O/C(=C\c1ccncc1)C2=O`: 45.6% (active).
Regarding `COc1ccc(C2C(=O)c3ccccc3C2=O)cc1`, the inhibition was -2.92% (inactive).

The record behind these values is PubChem BioAssay AID493027 (The Scripps Research Institute Molecular Screening Center, 2011).
